Measured values from PubChem BioAssay AID1159580 (chemical genetic matrix, 2015).
Several values for one entry are separate records, joined by “and”; a condition that tells them apart may be missing. Equal values may be shown once. About 2,000 (36%) of roughly 5,500 compounds were called active. Not shown: some 18% with an inconclusive outcome. Rule as the data show it: active = normalized growth mostly below about 0.91 (no sharp cut-off); inconclusive = no clear call, values can overlap the other calls; inactive = mostly above about 0.92. This is one part of the list.

Experiment: chemical genetic growth profiling, strain panel (AID 1159580);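 also: tested at 20 µM; growth read once vehicle control cultures reached saturation at 30 °C; 1 = growth at the plate median or of vehicle wells; lower values mean less growth of the strain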
Settings: S. cerevisiae deletion strains, growth OD

Measured: normalized growth

CN(C)CCc1c[nH]c2ccc(CS(=O)(=O)N3CCCC3)cc12
inactive: locus YAL013W, strain DEP1, stronger effect = lower value 0.991 | locus YAL021C, strain ccr4, stronger effect = lower value 0.991 | locus YAL026C, strain drs2, stronger effect = lower value 0.976 | locus YAL030W, strain snc1, stronger effect = lower value 1.01 | locus YBL061C, strain skt5, stronger effect = lower value 1.01 | locus YBR009C, strain hhf1, stronger effect = lower value 0.925 | locus YBR021W, strain FUR4, stronger effect = lower value 1 | locus YBR023C, strain chs3, stronger effect = lower value 0.997 | locus YBR171W, strain sec66, stronger effect = lower value 1 | locus YBR229C, strain ROT2, stronger effect = lower value 0.995 | locus YBR231C, strain swc5, stronger effect = lower value 0.993 | locus YBR279W, strain paf1, stronger effect = lower value 0.986 | locus YCL011C, strain gbp2, stronger effect = lower value 0.982 | locus YCL016C, strain dcc1, stronger effect = lower value 1.02 | locus YCL029C, strain bik1, stronger effect = lower value 0.981 | locus YCL069W, strain vba3, stronger effect = lower value 0.977 | locus YCR088W, strain abp1, stronger effect = lower value 0.986 | locus YDL005C, strain med2, stronger effect = lower value 1.01 | locus YDL035C, strain GPR1, stronger effect = lower value 1.01 | locus YDL040C, strain nat1, stronger effect = lower value 0.99 | locus YDL074C, strain BRE1, stronger effect = lower value 1.05 | locus YDL101C, strain DUN1, stronger effect = lower value 0.987 | locus YDL134C, strain PPH21, stronger effect = lower value 0.99 | locus YDL185W, strain tfp1, stronger effect = lower value 0.979 | locus YDL192W, strain arf1, stronger effect = lower value 0.991 | locus YDR001C, strain nth1, stronger effect = lower value 0.98 | locus YDR069C, strain doa4, stronger effect = lower value 0.992 | locus YDR101C, strain arx1, stronger effect = lower value 0.986 | locus YDR137W, strain rgp1, stronger effect = lower value 0.986 | locus YDR150W, strain NUM1, stronger effect = lower value 0.999 | locus YDR162C, strain NBP2, stronger effect = lower value 1.01 | locus YDR195W, strain ref2 0.937 | locus YDR297W, strain sur2, stronger effect = lower value 0.996 | locus YDR318W, strain mcm21, stronger effect = lower value 0.996 | locus YDR334W, strain swr1, stronger effect = lower value 0.949 | locus YDR335W, strain msn5, stronger effect = lower value 0.982 | locus YDR388W, stronger effect = lower value 0.988 | locus YDR392W, strain spt3, stronger effect = lower value 0.972 | locus YDR502C, strain sam2, stronger effect = lower value 0.989 | locus YEL003W, strain gim4, stronger effect = lower value 0.977 | locus YEL037C, strain rad23, stronger effect = lower value 0.976 | locus YEL061C, strain CIN8 (second series), stronger effect = lower value 0.958 | locus YEL061C, strain CIN8, stronger effect = lower value 1 | locus YER015W, strain faa2, stronger effect = lower value 0.993 | locus YER016W, strain bim1, stronger effect = lower value 1.05 | locus YER110C, stronger effect = lower value 0.99 | locus YER111C, strain swi4, stronger effect = lower value 0.998 | locus YER155C, strain BEM2 (second series), stronger effect = lower value 1.02 | locus YER155C, strain BEM2, stronger effect = lower value 1.02 | locus YER167W, strain BCK2, stronger effect = lower value 0.992 | locus YFR010W, strain ubp6, stronger effect = lower value 0.947 | locus YGL078C, strain dbp3, stronger effect = lower value 0.985 | locus YGL086W, strain mad1, stronger effect = lower value 0.988 | locus YGL167C, strain pmr1, stronger effect = lower value 0.983 | locus YGL173C, strain kem1, stronger effect = lower value 0.958 | locus YGL227W, strain vid30, stronger effect = lower value 0.966 | locus YGL240W, strain doc1, stronger effect = lower value 0.926 | locus YGL248W, strain PDE1, stronger effect = lower value 0.993 | locus YGL253W, strain hxk2, stronger effect = lower value 1 | locus YGR078C, strain PAC10, stronger effect = lower value 1.01 | locus YGR135W, strain pre9, stronger effect = lower value 0.999 | locus YGR229C, strain SMI1, stronger effect = lower value 1.01 | locus YGR252W, strain gcn5, stronger effect = lower value 1.03 | locus YHR013C, strain ard1, stronger effect = lower value 1.02 | locus YHR027C, strain rpn1, stronger effect = lower value 0.984 | locus YHR030C, strain SLT2, stronger effect = lower value 0.995 and 0.96 | locus YHR079C, strain IRE1 (second series), stronger effect = lower value 0.981 | locus YHR079C, strain IRE1, stronger effect = lower value 0.984 | locus YHR094C, strain hxt1, stronger effect = lower value 0.987 | locus YHR129C, strain ARP1, stronger effect = lower value 0.981 | locus YHR142W, strain chs7, stronger effect = lower value 0.976 | locus YHR200W, strain rpn10, stronger effect = lower value 0.991 | locus YIL066C, strain RNR3, stronger effect = lower value 0.998 | locus YIL073C, strain SPO22, stronger effect = lower value 0.999 | locus YIL125W, strain kgd1, stronger effect = lower value 0.994 | locus YIR030C, strain dcg1, stronger effect = lower value 0.983 | locus YJL092W, strain hpr5, stronger effect = lower value 0.99 | locus YJL095W, strain BCK1 (second series), stronger effect = lower value 0.991 | locus YJL095W, strain BCK1, stronger effect = lower value 0.984 and 0.977 | locus YJL115W, strain asf1, stronger effect = lower value 0.987 | locus YJL129C, strain trk1, stronger effect = lower value 0.994 | locus YJL134W, strain LCB3, stronger effect = lower value 0.991 | locus YJL154C, strain vps35, stronger effect = lower value 0.978 | locus YJL164C, strain tpk1, stronger effect = lower value 0.99 | locus YJL166W, strain qcr8, stronger effect = lower value 0.986 | locus YJL168C, strain set2, stronger effect = lower value 0.987 | locus YJL187C, strain SWE1 (second series), stronger effect = lower value 0.986 | locus YJL187C, strain SWE1, stronger effect = lower value 1.01 | locus YJR043C, strain POL32, stronger effect = lower value 0.994 | locus YJR066W, strain TOR1, stronger effect = lower value 0.925
active: locus YDR159W, strain sac3, stronger effect = lower value 0.831
